Results published in ChEMBL document CHEMBL3988442, “University of Dundee, Small-Polar-MMV Screening Library” (2021).
Hit rate of the full screen: of about 48,000 compounds, about 13,000 (27%) showed an effect of 50% or more. Some of the results follow.

tested on: Wolbachia pipientis; test: Anti-Wolbachia Cell-Based Screen; type: functional; design: scale not given: in the data most compounds retested in dose-response had high values; conditions: 5 µM

Structure (SMILES) | Percent Effect [%]
O=C(CCNC(=O)c1cccc(OC(F)F)c1)Nc1cccnc1 | 104.3
NC(=O)N1CCCN(C2CCc3ccc(F)cc32)CC1 (stereo unspecified) | -19.72
CC(c1ccc(F)c(F)c1)N(C)CCS(=O)(=O)CCC(N)=O (stereo unspecified) | 2.944
COC(=O)N1CCCN(C(=O)NCc2ccc(Cl)s2)CC1 | 11.92
CC(C)N1CCO[C@@H]2CN(S(=O)(=O)c3cccs3)CC[C@@H]2C1.O=C(O)C(F)(F)F | 96.63
Cc1c(C(=O)NCCCS(C)(=O)=O)cccc1-c1ccccn1 | 78.39
Cn1cc(CN2CCCC3(CCCN3S(C)(=O)=O)C2)cn1.O=C(O)C(F)(F)F (stereo unspecified) | 1.436
CCc1nc(C)c([C@H]2CN(C)C[C@@H]2C(=O)Nc2cccc3cn[nH]c23)[nH]1 | -9.056
COCC1CN(c2ccc(C)nn2)Cc2cnn(C)c21.O=C(O)C(F)(F)F.O=C(O)C(F)(F)F (stereo unspecified) | 88.37
O=C(c1c2c(N3CCOCC3)ncnc2n2ccccc12)N1CCCC1 | -0.1651
Cc1ccc2nc(C3CCN(CC(C)C)CC3)nc(O)c2c1 | 129.6
CN(C)Cc1nn(C)c2c1CN(C(=O)Nc1cccc(F)c1)C2 | -15.2
CCc1cnc(N2CC[C@H]3[C@H]2CC(=O)N3c2cccnc2)nc1.O=C(O)C(F)(F)F.O=C(O)C(F)(F)F | -6.023
CC(=O)NCc1cc(-c2cccs2)n(C2CCCC2)n1 | 97.9
CCc1noc(CN(C)CCC(=O)Nc2ccccc2C#N)n1 | 9.134
CNc1cc(CCNC(=O)CC(C)C)nc(-c2ccccn2)n1 | 101.5
N#CCCn1nc(C(F)(F)F)c2c1CCCC2 | 118.8
O=C(CCc1nc2cccnc2[nH]1)NCc1cccnc1 | 5.887
O=C(NC1(c2nccs2)CCCC1)c1cc(C2CC2)[nH]n1 | -18.19
O=C(c1cccc(Cl)c1Cl)N1CCN(CC(O)Cn2cccn2)CC1 (stereo unspecified) | -7.394
COCCC1(CO)CCCN(Cc2ccc(C(F)(F)F)cc2)C1 (stereo unspecified) | -12.26
O=S(=O)(CCN1CCOC(Cn2cccn2)C1)c1ccccc1 (stereo unspecified) | -8.739
O=c1n(Cc2ccc(F)cc2)nc2ncccn12 | 93
COC(=O)c1ccoc1CN(C)CC(=O)NC1CCS(=O)(=O)C1 (stereo unspecified) | 105.9

Structure (SMILES) | Percent Effect [%]
CCc1nnsc1C(=O)NCc1c(C)nn(CCOC)c1C | 22.53
Cc1nn(CCO)c(C)c1CNC1CCOc2ccccc21.Cl (stereo unspecified) | -2.726
CN(C)S(=O)(=O)N1CCC(Oc2ccc(C#N)cc2)CC1 | -11.9
CCCn1cnnc1CNC(=O)CC1C(=O)NCCN1CC=C(C)C (stereo unspecified) | 0.5151
Cc1cccc(COc2ccc(NC(=O)C(C)NC(N)=O)c(C)c2)c1 (stereo unspecified) | -6.983
CS(=O)(=O)c1ccc(CNC[C@H]2COCc3nc4ccccc4n32)cc1 | -0.06058
CC(c1cccc(O)c1)N(C)S(N)(=O)=O (stereo unspecified) | 16.66
Cc1cc(S(=O)(=O)N2CCCN3CCCC3C2)ccc1F (stereo unspecified) | -4.296
CN(C)S(=O)(=O)NCc1cccnc1Oc1ccc(F)c(F)c1 | -7.83
COCc1ncn2c1CN(S(=O)(=O)c1cccs1)CCC2 | -6.89
O=C(NC1CC1)[C@@H]1CCO[C@@H]2CCN(CCc3ccccc3)C[C@@H]21.O=C(O)C(F)(F)F | 121.8
CCS(=O)(=O)N1CCc2ccc(NC(=O)NCc3ccccc3)cc21 | 168.3
CCNC(=O)c1cc(OC)c(OC)cc1N(C)S(C)(=O)=O | -20.94
COc1cnc(N2CCN(C)CC2)nc1-c1ccnn1C | -15.65
CCCn1cc(C(=O)NCCc2ccncc2)c(C)n1 | -13.4
Cn1cc(C(=O)Nc2ccnc(Oc3ccccc3)c2)ccc1=O | -17.65
CC(C)c1nccn1C(C)C(=O)N1CCN(c2ccccc2Cl)CC1 (stereo unspecified) | -35.17
Cc1ncc2c(n1)CN(CCOc1ccc3c(c1)CCC(=O)N3)CC2 | 3.437
Cc1cccc(NC(=O)N2CCCn3cnc(CN(C)C(C)C)c3C2)c1.O=C(O)C(F)(F)F | 110.9
COCCN1CCC2(CC1)CC(c1cccnc1)C(=O)N2C (stereo unspecified) | 119.4
CCS(=O)(=O)N1CCO[C@H]2[C@H](OCCCn3cccn3)CC[C@@H]21.O=C(O)C(F)(F)F | 3.946
Cc1ncc(CNCC(C)O)c2cc(C(=O)c3ccc(Br)cc3)oc12.Cl (stereo unspecified) | 102.9
Cc1ccc(F)cc1NC(=O)NCC(C)N1CCOCC1 (stereo unspecified) | 9.148
Cc1ccccc1-c1cncc(C2CCN(C(=O)CN(C)C)CC2)n1 | -14.47

Structure (SMILES) | Percent Effect [%]
CCn1nnnc1-c1cccc(NC(=O)CCOC(C)C)c1 | 1.671
CN(C)c1ncnc2c1CCN(c1cc(C(F)(F)F)ncn1)CC2 | -1.194
CC(NC1(CNC(=O)Cn2cccn2)CCOCC1)c1ccccc1 (stereo unspecified) | -4.179
CCc1ocnc1C(=O)N1CCC(C2CCN(c3ncccn3)CC2)C1 (stereo unspecified) | -3.497
Cc1n[nH]c(C2CN(C(=O)c3ccc4c(c3)CCCC4)CCO2)n1 (stereo unspecified) | -29.36
O=C(c1cccc2cc[nH]c12)N1CCC2(CCOC2)C1 (stereo unspecified) | -1.625
CCC(=O)Nc1nnc(CCOc2cccc(OC)c2)s1 | 0.4737
O=C(O)C(F)(F)F.O=C(O)C(F)(F)F.O[C@H]1CCN(CC2CC2)[C@H]1Cc1ccncc1 | 1.351
COc1ccc(N2CCC(N3CCOC(C(F)(F)F)C3)CC2)cc1 (stereo unspecified) | 26.01
O=C(NCCNc1ncccn1)c1cnc(-c2ccccc2)nc1 | 9.369
CC(=O)Oc1ccnc(C(F)(F)F)c1C(C)=O | 6.517
Cc1nc(C2CCCN(C(=O)c3scnc3C)C2)no1 (stereo unspecified) | -0.5479
O=C(c1cccnc1)N1CCCC1C1CCN(Cc2ccccc2)CC1 (stereo unspecified) | -39.09
CC(C(=O)N1CCn2cncc2C1)N1CCCC1 (stereo unspecified) | 4.282
Cc1nn(C(C)C)c(C)c1CN1CCC(c2cc(C(C)C)n[nH]2)CC1 | 4.458
COc1c(Br)cccc1CCNC(=O)c1csnn1 | -2.024
CS(=O)(=O)c1ccc(NC(=O)CSC(F)(F)F)cn1 | 0.5317
CC(SCCNS(=O)(=O)c1cnn(C)c1)c1cccc(F)c1 (stereo unspecified) | 13.07
COCc1noc(C2(c3ccc(F)cc3)CC2)n1 | 1.348
COc1ccccc1N1CCN(C(=O)CCn2ccc(C)n2)CC1 | 112.7
Cc1n[nH]c(C)c1C1CCCN1C(=O)CNC(=O)C(C)(C)C (stereo unspecified) | 1.097
CS(=O)(=O)N1C[C@H](C(=O)Nc2cccnc2)C[C@H]2OCC[C@H]21.O=C(O)C(F)(F)F | -10.82
CCc1nc(CN2CCCN(C(=O)c3cccn3C)CC2)cs1 | -9.878
N#Cc1ccc(N2CCCC(CO)(CCOc3ccccc3)C2)nc1 (stereo unspecified) | -8.429

Structure (SMILES) | Percent Effect [%]
O=C(Nc1ccccc1OCC(F)F)N[C@@H]1C=C[C@H](CO)C1 | -12.74
CN(Cc1cc(Br)cn1C)C(=O)Cc1cccnc1 | -0.2173
Cc1ccc(CNC(=O)C2CCN(C(=O)c3ccccc3)CC2)n1C | -7.91
Cc1ccsc1C(=O)N1CC(C(=O)N2CCCC2)C2(CCOCC2)C1 (stereo unspecified) | -0.2023
CCN(Cc1nc2c(cnn2C)c(=O)[nH]1)Cc1cccs1 | 17.21
Cc1ccc(CN2C[C@H](O)C[C@H]2c2nc(-c3ccc(F)cc3)no2)cc1 | -12.23
CCC1CN(Cc2nc(C(C)C)no2)CCC(=O)N1Cc1ccccc1 (stereo unspecified) | 11.67
Cc1ccc(N2CC[C@@H]3[C@@H]2CCN3C(=O)c2cscn2)nn1.O=C(O)C(F)(F)F | -4.198
Cc1ccc(C(=O)NCCCNS(C)(=O)=O)cc1C | 117.8
Cc1cc(CN(C)C(=O)NC2CCCC2)no1 | -3.677
Cc1ccc(OCCC(=O)NC(C)c2ccncc2)cc1 (stereo unspecified) | -14.45
CCn1nnc(NCc2cc(Cl)cc(Cl)c2OC)n1 | 112
CCn1cnnc1C1CCN(C(=O)c2cc(F)ccc2OC)CC1 | 106.7
CC1=CC(C)(C)N(CN2C(=O)c3ccccc3C2=O)c2ccc(C)cc21 | -18.46
O=C(c1ccc(-c2cccs2)cc1F)N1CCN(CCO)CC1 | -12.79
CCC(C)(CC(=O)OC)NC(=O)c1ccc(C(C)=O)cc1 (stereo unspecified) | 5.798
Cc1cccc(CNC(=O)CC2CCN(S(C)(=O)=O)CC2)n1 | 82.07
Cc1nn(C)c(C)c1OCC(=O)NCc1cccc(C(=O)O)c1 | 4.585
COCc1nc(C(=O)N2CCN(Cc3cc(C)on3)CC2)cs1 | -18.23
CN(C)[C@@H]1CCN(C(=O)NC2CCCC2)[C@H]1Cc1ccncc1.O=C(O)C(F)(F)F.O=C(O)C(F)(F)F | -4.406
Cc1cc(CN2CCC=C(CN(C)C(=O)c3ccco3)C2)no1 | -5.355
Cc1ccc(-c2ccc(C(=O)NCC(N)=O)c(F)c2)cc1 | -9.702
CN(C)c1cc(CNC(=O)c2n[nH]c(=O)c3ccccc23)ccn1 | 128.9
CCOc1ccccc1C1=CCN(C(=O)C2CCN(C)C(=O)C2)CC1 (stereo unspecified) | 103.5
